From PubChem BioAssay (Tox21)
Inconclusive results are not listed. Entries that show only a call come without a potency. Values without a mark were called inactive. The source made the active and inactive calls. Calls follow the shape of the dose curve; as a rule, active = well fitted cell-killing curve with a large enough effect in the repeat runs; inconclusive = weak or mixed curves, or effect the other way; inactive = flat fitted curve, though single readings scatter.

Test: cAMP Responsive Elements (CRE) small molecule antagonists, cell-based qHTS assay: qHTS cell viability counter screen (AID 2060913); also: nearly all actives have a fitted effect of over 40% in size
Details: CRE-bla HEK293T viability, CellTiter-Glo luminescence, 5 h; series mostly up to 92.4 µM
Method in brief: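 Steps: cells plated and held 18 hrs at 37 C/5% CO2; compounds and NKH477 (0.25 uM final) added; 3 hrs incubation; reporter substrate read; CellTiter-Glo added to measure cytotoxicity by luminescence.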

Structure (SMILES)	Potency	viability change, negative = cytotoxic
OC[C@H](Cc1cccc(O)c1)[C@H](CO)Cc1cccc(O)c1	inactive	
O=C(O)c1cc2ccccc2cc1O	inactive	
Cc1ncc([N+](=O)[O-])n1C	inactive	
Cc1ccccc1C#N	inactive	
CCC(CC)Nc1ccc(C)c(C)c1	inactive	
NS(=O)(=O)c1cc(C(=O)O)cc(N2CCCC2)c1Oc1ccccc1	inactive	
C[C@H]1[C@H](NC(=O)/C(=N/OC(C)(C)C(=O)O)c2csc(N)n2)C(=O)N1S(=O)(=O)O (stereo in doubt)	inactive	
O=Cc1ccc(Cl)cc1	inactive	
CC1=C(C(=O)O)N2C(=O)[C@@H](NC(=O)[C@H](N)c3ccccc3)[C@H]2SC1	inactive	
Oc1cccc(-c2c3nc(c(-c4cccc(O)c4)c4ccc([nH]4)c(-c4cccc(O)c4)c4nc(c(-c5cccc(O)c5)c5ccc2[nH]5)CC4)C=C3)c1	inactive	
C=C[Si](C)(C)Cl		-0.015% [at 8.39 µM]
O=C(O)c1cccc(Oc2ccccc2)c1	inactive	
O=C1OC(O)C(C(Cl)Cl)=C1Cl (stereo not given)	inactive	
OCCN1CCN(CCO)CC1	inactive	
C=C1CC[C@H]2C[C@@H]1C2(C)C	inactive	
Cc1ccccc1S(N)(=O)=O	inactive	
C[C@@H](O)C(=O)O	inactive	
FC(F)(F)C(F)(F)C(F)(F)C(F)(F)C(F)(F)C(F)(F)C(F)(F)C(F)(F)C(F)(F)C(F)(F)F		10.4% [at 8.39 µM]
CCN(C(=O)c1cc(C)cc(OC[C@H](C)Nc2ccncc2)c1)C(C)C	inactive	
O=S1(=O)CC=CC1	inactive	

Structure (SMILES)	Potency	viability change, negative = cytotoxic
CCOC(=O)c1ccc(C2CCC(NC[C@H](O)COc3ccc(O)c(NS(C)(=O)=O)c3)CC2)cc1 (stereo not given in full)	inactive	
CC1=NN(c2cc(Cl)c(S(=O)(=O)O)cc2Cl)C(=O)C1N=Nc1ccc(S(=O)(=O)O)cc1 (stereo not given)	inactive	
O=C(O)CCCCCCCCCCCBr	inactive	
Clc1ccc2c(c1)Nc1ccccc1S2	inactive	
CCCCCCCCCCOc1cc2c(=O)c(C(=O)OCC)c[nH]c2cc1OCC		-0.799% [at 8.39 µM]
COC(=O)C(C)O (stereo not given)	inactive	
COc1c2occc2c(OC)c2c(=O)cc(C)oc12	inactive	
O=c1c(O)c(O)c1=O	inactive	
C[C@@H](C1=C(CCN(C)C)Cc2ccccc21)c1ccccn1	inactive	
Nc1ccn([C@@H]2O[C@H](CO)[C@@H](O)[C@@H]2O)c(=O)n1	inactive	
Cc1c(C)c2c(c(C)c1O)CC[C@@](C)(CCC[C@H](C)CCC[C@H](C)CCCC(C)C)O2	inactive	
CO[C@@H]1COCC[C@@H]1N[C@@H]1CC[C@@](C(=O)N2CCc3ncc(C(F)(F)F)cc3C2)(C(C)C)C1	inactive	
CN=C(N)NC(=O)Nc1c(C)cccc1C	inactive	
CN1CCC[C@H]1c1cccnc1	inactive	
Cc1ccc(O)cc1	inactive	
CO[Si](OC)(OC)OC	inactive	
O=CNNC=O	inactive	
COC(=O)c1ccccc1C(=O)O	inactive	
Cc1ccc(O)cn1	inactive	
CC[C@@H]1C[C@H](N(Cc2cc(C(F)(F)F)cc(C(F)(F)F)c2)C(C)=O)c2cc(C(F)(F)F)ccc2N1C(=O)OC(C)C	inactive	
